About 750 (58%) of roughly 1,300 compounds were called active. Some of the results follow.

The target of this assay is Sulfhydryl oxidase 1 (Homo sapiens) (UniProt O00391). Nature of the assay: QSOX1 enzyme inhibitors, primary screen, biochemical, ROS-Glo H2O2 luminescence, HTS (AID 1347418). The note with it: recombinant QSOX1, ROS-Glo H2O2 luminescence; at 12.5 µM; hits give high values; active = any value above zero.
Sequence of Sulfhydryl oxidase 1 (Homo sapiens) (O00391 whole entry, looked up): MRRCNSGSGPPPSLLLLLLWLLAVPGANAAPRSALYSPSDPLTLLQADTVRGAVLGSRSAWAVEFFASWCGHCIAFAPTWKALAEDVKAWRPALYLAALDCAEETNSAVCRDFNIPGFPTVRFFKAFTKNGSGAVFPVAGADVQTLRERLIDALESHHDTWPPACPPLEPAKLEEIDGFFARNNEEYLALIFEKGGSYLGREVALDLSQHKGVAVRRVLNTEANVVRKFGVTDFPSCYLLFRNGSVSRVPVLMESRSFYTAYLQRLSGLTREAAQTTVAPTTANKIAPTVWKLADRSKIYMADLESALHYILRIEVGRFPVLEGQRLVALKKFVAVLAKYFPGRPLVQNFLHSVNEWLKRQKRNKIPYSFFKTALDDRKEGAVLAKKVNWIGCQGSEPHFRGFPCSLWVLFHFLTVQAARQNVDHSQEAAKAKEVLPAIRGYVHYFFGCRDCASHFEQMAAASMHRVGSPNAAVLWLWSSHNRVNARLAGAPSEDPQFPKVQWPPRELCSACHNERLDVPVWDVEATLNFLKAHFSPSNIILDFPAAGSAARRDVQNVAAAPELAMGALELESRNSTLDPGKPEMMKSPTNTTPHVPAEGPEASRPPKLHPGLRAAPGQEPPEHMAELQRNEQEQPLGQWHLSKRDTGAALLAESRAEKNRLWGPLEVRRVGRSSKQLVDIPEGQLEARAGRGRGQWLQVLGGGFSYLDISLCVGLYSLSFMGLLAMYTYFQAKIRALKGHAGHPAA
By inhibition is commonly meant the relative decrease from the control value, in per cent. In the case of `NC(=Nc1ccccc1)NC(=O)c1nc(Cl)c(N)nc1N`, the inhibition was -0.3% (inactive). On to `CCN(CC)CC#CCOC(=O)C(O)(c1ccccc1)C1CCCCC1` (centres undefined), for which the inhibition was -2.5% (inactive). Consider `Cc1cc2c(cc1Cl)N(C(=O)Nc1ccnc3ccccc13)CC2`, for which the inhibition is 16.8% (active). In the case of `CCc1c(C)[nH]c2c1C(=O)C(CN1CCOCC1)CC2` (centres undefined), the inhibition was -0.8% (inactive). Turning to `Nc1nc(O)c2nc(Br)n(C3OC4COP(=O)(O)O[C@@H]4C3O)c2n1` (some centres undefined), the inhibition is -4.7% (inactive). In the case of `NCCCCN`, the inhibition was -2.1% (inactive). `Cc1ccccc1N1C(=O)c2cc(S(N)(=O)=O)c(Cl)cc2NC1C` (centres undefined): the inhibition was 0.3% (active).

As for `COc1cc(C(O)C(=O)O)ccc1O` (centres undefined), the inhibition was 1.1% (active). With `CC(N)C(=O)OC(C)(C)Cc1ccc(Cl)cc1` (centres undefined), the inhibition was -3.5% (inactive). For `O=C1Nc2ccc(I)cc2/C1=C/c1cc(Br)c(O)c(Br)c1`, the inhibition was 1.3% (active). Turning to `CC(CCc1ccccc1)NCC(O)c1ccc(O)c(C(N)=O)c1` (centres undefined), the inhibition is 2.1% (active). Regarding `CN1C2CCC1CC(OC(=O)C(CO)c1ccccc1)C2` (centres undefined), the inhibition was 3% (active).

With `CN1C(=O)CC[C@H]1c1cccnc1`, the inhibition is -4% (inactive).

With `Nc1ccn([C@H]2CC[C@@H](CO)O2)c(=O)n1`, the inhibition was -3.2% (inactive). Turning to `c1ccc(C2CN3CCSC3=N2)cc1` (centres undefined), the inhibition was 0.3% (active). With `CN1CC(=O)N/C1=N\C(=O)Nc1cccc(Cl)c1`, the inhibition was -0.1% (inactive). For the compound `NS(=O)(=O)c1cc2c(cc1Cl)NC(C1CC3C=CC1C3)NS2(=O)=O` (centres undefined), the inhibition is -0.4% (inactive). `Cn1c(=O)c2c(ncn2C)n(C)c1=O`: the inhibition was -0.6% (inactive). On to `CC1=C(/C=C/C(C)=C/C=C/C(C)=C/C(=O)Nc2ccc(O)cc2)C(C)(C)CCC1`, for which the inhibition was 1.8% (active). In the case of `COc1ccc2c(c1)CCC1C2CC[C@@]2(C)C1CC[C@@H]2NCCCCCCN1C(=O)CCC1=O` (some centres undefined), the inhibition is -2.7% (inactive). Turning to `Cc1cccc(C)c1OCC(C)N` (centres undefined), the inhibition was -0.4% (inactive). As for `NC(=O)c1cccc(N)c1`, the inhibition is 2.2% (active). The value for `CC(=O)N[C@@H](Cc1c[nH]c2ccccc12)C(=O)OCc1cc(C(F)(F)F)cc(C(F)(F)F)c1` was 2% (active); that for `CCCCCC(O)c1cccc(OCc2ccc3ccccc3n2)c1` (centres undefined) was 2.8% (active); that for `CC(C)NC[C@H](O)c1ccc(O)c(O)c1` was 1.4% (active). `CC(C)C(=O)c1c(C(C)C)nn2ccccc12`: the inhibition is -4.2% (inactive).

With `Brc1ccc([C@H]2CN3CCSC3=N2)cc1`, the inhibition is 6.2% (active). For `Oc1ccc(-c2nc(-c3ccc(F)cc3)c(-c3ccncc3)[nH]2)cc1`, the inhibition is 31.8% (active). Then `C[C@]12CC[C@@H]3c4ccc(O)cc4C[C@@H](CCCCCCCCCS(=O)CCCC(F)(F)C(F)(F)F)[C@H]3[C@@H]1CC[C@@H]2O` (some centres undefined), with -4.8% (inactive). As to `O=C(O)Cc1ccc(O)c(O)c1`, the inhibition is 5.6% (active). As for `COc1cccc(OC)c1OCCNCC1CSc2ccccc2O1` (centres undefined), the inhibition is -0.7% (inactive).

As for `CN1CCC[C@H]1c1cccnc1`, the inhibition was -0.6% (inactive). Then `O=[N+]([O-])c1ccc2c(c1)S(=O)(=O)C=C2`, with 2% (active); and `O=c1ccc2c(OCCCCc3ccccc3)c3ccoc3cc2o1`, with 2.3% (active); and `O=C(O)C1=CCNCC1`, with -1.6% (inactive). On to `CNC[C@H](O)c1cccc(O)c1`, for which the inhibition is -3.5% (inactive). For `C[C@]12CCC(=O)C=C1CC[C@@H]1[C@@H]2[C@@H](O)C[C@@]2(C)[C@H]1CC[C@]2(O)C(=O)CO`, the inhibition was -7.5% (inactive). Consider `Fc1ccc([C@@H]2CCNC[C@H]2COc2ccc3c(c2)OCO3)cc1`, for which the inhibition was -0.5% (inactive). Take `Clc1ccc(C(c2ccccc2Cl)C(Cl)Cl)cc1` (centres undefined): the inhibition was 22.6% (active).

Turning to `N#C/C(=C\c1ccc(O)c(O)c1)C(=O)c1ccc(O)c(O)c1`, the inhibition was 17.4% (active).

For `Cc1cc2c(C(C)C)c(O)c(O)c(C=O)c2c(O)c1-c1c(C)cc2c(C(C)C)c(O)c(O)c(C=O)c2c1O`, the inhibition was 50.4% (active). In the case of `CCOC(=O)c1ncn2c1CN(C)C(=O)c1cc(F)ccc1-2`, the inhibition is 0.3% (active). As to `OC[C@H]1O[C@@H](n2cnc3cncnc32)[C@H](O)[C@@H]1O`, the inhibition was 4.9% (active). Regarding `CC(C)NCC(O)c1cc(O)cc(O)c1` (centres undefined), the inhibition was -2.6% (inactive). For `CC(C)Cc1ccc([C@H](C)C(=O)O)cc1`, the inhibition is -0.6% (inactive). As to `Oc1cc2c(cc1O)C(c1ccccc1)CNCC2` (centres undefined), the inhibition is 5.7% (active). Regarding `CN1CC(O)C(O)C(O)C1CO` (centres undefined), the inhibition was 3.8% (active). Then `NC1CCN(c2cccc(Cl)n2)CC1`, with -5.8% (inactive). For `Cc1ccc(S(=O)(=O)N[C@@H](Cc2ccccc2)C(=O)CCl)cc1`, the inhibition was -8.2% (inactive).

Regarding `C[C@H](Cc1ccccc1)Nc1ncnc2c1ncn2[C@@H]1O[C@H](CO)[C@H](O)C1O` (some centres undefined), the inhibition was 1.4% (active). With `O=C1NCN(c2ccccc2)C12CCN(CCCC(c1ccc(F)cc1)c1ccc(F)cc1)CC2`, the inhibition was -2.5% (inactive). In the case of `COC(=O)Nc1nc2ccc(C(=O)c3cccs3)cc2[nH]1`, the inhibition is -0.8% (inactive). Consider `N#Cc1cc([N+](=O)[O-])c2sc(C(N)=O)[n+]([O-])c2c1`, for which the inhibition was 2.3% (active).

As to `C=C[C@@]1(C)CC(=O)[C@]2(O)[C@@]3(C)[C@H](O)CCC(C)(C)[C@@H]3[C@H](O)[C@H](OC(C)=O)[C@@]2(C)O1`, the inhibition is 19.3% (active).

Regarding `O=C(/C=C/c1ccc(O)cc1)c1ccc(O)cc1O`, the inhibition was 20.8% (active).

In the case of `N[C@@H]1CONC1=O`, the inhibition is -12.8% (inactive).

On to `Cc1scc2c1N(C(=O)CN1CCN(C)CC1)c1ccccc1NC2=O`, for which the inhibition is 1.4% (active). Regarding `CNc1cc(NS(=O)(=O)c2ccc(N)cc2)nc(NC)n1`, the inhibition was 3.7% (active).

For the compound `O=C1NC(=O)/C(=C/c2ccc3nccnc3c2)S1`, the inhibition was 4.5% (active). `O=C(O)CCC(=O)N1CCCC1C(=O)O` (centres undefined): the inhibition was 4.1% (active). With `O=c1ccc2ccc(O)c(O)c2o1`, the inhibition is 31.6% (active). On to `CN(C)CCC(c1ccc(Br)cc1)c1ccccn1` (centres undefined), for which the inhibition is 0.5% (active).

As to `Cc1nn(-c2ccccc2)c(C)c1C=NN1CCN(Cc2ccccc2)CC1`, the inhibition is 5.8% (active). With `CC(=O)Oc1ccccc1C(=O)O`, the inhibition was 0.3% (active). Take `CCNC(=O)N1CCN(CCCC(c2ccc(F)cc2)c2ccc(F)cc2)CC1`: the inhibition is -0.9% (inactive). Then `CC(C)(C)c1ccc(S(=O)(=O)/C=C/C#N)cc1`, with 1.2% (active); and `CC(C(O)c1ccc(O)cc1)N1CCC(Cc2ccccc2)CC1` (centres undefined), with 7.3% (active); and `CN1C2CCC1CC(OC(c1ccccc1)c1ccccc1)C2` (centres undefined), with -10.1% (inactive). The value for `CN(Cc1cnc2nc(N)nc(N)c2n1)c1ccc(C(=O)N[C@@H](CCC(=O)O)C(=O)O)cc1` was -2.2% (inactive).

The values above are taken from PubChem BioAssay AID1347418 (Sanford-Burnham Center for Chemical Genomics, 2020).
